# In the supplement of paper PMC10338343:
# ± gives the standard deviation.
# Test system: EfPiwi piRISC loaded with piRNA #1 (26 nt)
# Assay: pre-steady-state target cleavage rate (min^-1); auxiliary factor: 500 nM Ephydatia muelleri Gtsf1; guide: piRNA #1 5'p-UGAGGUAGUAGGUUGUAUAGUAUCCA; MIWI and MILI are mouse PIWI proteins and EfPiwi is from a freshwater sponge; tags in brackets are library labels; higher = faster piRNA-guided slicing of the target
# Summary of the method: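 The pre-steady-state cleavage rate was derived from a burst-and-steady-state fit of Cleave-'n-Seq data. For these assays, 1 nM active affinity-purified piRISC loaded with a single synthetic guide was mixed with […] a transcribed, DNA-blocked target RNA library in HEPES–potassium acetate buffer at 33 °C, with or without 500 nM GTSF1 partner protein, for 0–8 or 0–960 min. Sequencing counts of uncleaved targets were normalised to depth and to weakly complementary targets, and k3 was capped at 0.0001 min^-1 after three trials were pooled.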
row,Sequence,pre-steady-state target cleavage rate
1,GGAGACGCUACUAUACAACCUACUACCUCA,0.163 ± 0.051
2,GGAGACCAUACUUUACAACCUACUUCCUCA,0.00404 ± 0.0039
3,GGAGACCUAACUAUACAACCUACUACCUACA,0.00795 ± 0.0042
4,GGAGUCGAUACUAUACAACCUACUACCUGA,0.00547 ± 0.0021
5,GGAGACCUAAUUAUACAACCUACUACCUCA,0.0144 ± 0.0065
6,GGAGACCAUACUAUACAACGUACUACCUCA,0.00482 ± 0.0015
7,GGAGACCAUACUAUUACAACCUACUACCUCA,0.0115 ± 0.0046
8,GGAGACGAUUCUAUAGAACCUACUACCUCA,0.00226 ± 0.0018
9,GGAGACGAAACUAUACAACCUACUUCCUCA,0.00318 ± 0.0023
10,GGAGACGUUACUAUACAACCUACUACCUGA,0.00573 ± 0.0022
11,GGAGAGGAUACAAUACAACCUACUUCCUCA,0.00257 ± 0.002
12,GGAGACGAUACUCUACAACCUACUACCUCA,0.00744 ± 0.0035
13,GGAGAGGAUACAAUACAACCUACUACCUCA,0.0112 ± 0.005
14,GGAGUGGAUACAAUACAACCAACUACCUCA,0.00289 ± 0.0015
15,GGAGACGAUACUAUACAACCUACUUCCACA,0.00373 ± 0.0021
16,GGAGACGAUACUAUACAAGCUACUACGUCA,0.00352 ± 0.0014
17,GGAGACGAUACUAUACAAGCUACUACCACA,0.00387 ± 0.0017
18,GGAGACCUUACUUUACAACCUAGUACCUCA,0.00395 ± 0.0033
19,GGAGACGAUACUUUACAACCUAGUACCUCA,0.00252 ± 0.0017
20,GGAGACCAUACUAUACAACCUACUACCGCA,0.00689 ± 0.0023

row,Sequence,pre-steady-state target cleavage rate
1,GGAGUGGAUACUAUACAACGUACUACCUCA,0.00682 ± 0.0022
2,GGAGAGGAUACUAUACAACCUACUACCCCA,0.00713 ± 0.0022
3,GGAGAGGUUACUAUACUACCUACUACCUCA,0.00488 ± 0.0024
4,GGAGACGAUACUAUACAACCAAGUACCUCA,0.00215 ± 0.0019
5,GGAGACCUAACUUUACAACCUACUACCUCA,0.00631 ± 0.0034
6,GGAGACCUAUCUAAUACAACCUACUACCUCA,0.00579 ± 0.004
7,GGAGACCUUACUAUACAUCCUAGUACCUCA,0.00256 ± 0.0016
8,GGAGACCUUACUAUACAACCUACUACGAGA,0.00452 ± 0.0025
9,GGAGACGAUACUAUACAAGCUACUUCCUCA,0.00404 ± 0.0021
10,GGAGACGAUACAAUACAACCUACUACCUGA,0.0025 ± 0.0015
11,GGAGACCUAUGAAUACAACCUACUACCUCU [g2:g18:cont:t1U],0.688 ± 0.25
12,GGAGUGGAUAGUUUACAACCUACUACCUCA,0.00446 ± 0.0033
13,GGAGACCUUACUAUACGACCUACUACCUCA,0.016 ± 0.0076
14,GGAGAGGAUUACUAUACAACCUACUACCUCA,0.0829 ± 0.03
15,GGAGACCAUACUAUUCAACGUACUACCUCA,0.00247 ± 0.0019
16,GGAGACCAUACUACACAACCUACUACCUCA,0.0182 ± 0.0078
17,GGAGACCUAAAUAUACAACCUACUACCUCA,0.0102 ± 0.0046
18,GGAGACCUAUGUAUACAACCUACUACUCUCA,< 0.0001
19,GGAGACGAUACAAUACAACCUACUACCACA,0.00392 ± 0.0029
20,GGAGAGGAUACUAUACUAGCUACUACCUCA,0.00387 ± 0.0029
